According to PubChem BioAssay AID488922 (Johns Hopkins Ion Channel Center, 2010):
The whole screen tested about 310,000 compounds, of which about 3,800 (1.2%) were called active.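 How the source made its calls: active means ratio B-score over 3 SD below the library mean, with starting fluorescence within 5 SD of its mean; inactive means the rest, inconclusive results apart.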 The list comes from a sample in which actives are over-represented; it also holds similar structures and randomly drawn compounds.

target: Potassium channel subfamily K member 9 (Homo sapiens) (UniProt Q9NPC2); test: KCNK9 potassium channel inhibitors, primary screen, HEK293 cells, thallium flux (AID 488922); details: HEK293 KCNK9, FluxOR thallium flux fluorescence, at 10 µM; stronger effect = lower value;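 on B-score: negative B-score means less thallium flux so channel inhibition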
Sequence (Q9NPC2 whole entry, looked up): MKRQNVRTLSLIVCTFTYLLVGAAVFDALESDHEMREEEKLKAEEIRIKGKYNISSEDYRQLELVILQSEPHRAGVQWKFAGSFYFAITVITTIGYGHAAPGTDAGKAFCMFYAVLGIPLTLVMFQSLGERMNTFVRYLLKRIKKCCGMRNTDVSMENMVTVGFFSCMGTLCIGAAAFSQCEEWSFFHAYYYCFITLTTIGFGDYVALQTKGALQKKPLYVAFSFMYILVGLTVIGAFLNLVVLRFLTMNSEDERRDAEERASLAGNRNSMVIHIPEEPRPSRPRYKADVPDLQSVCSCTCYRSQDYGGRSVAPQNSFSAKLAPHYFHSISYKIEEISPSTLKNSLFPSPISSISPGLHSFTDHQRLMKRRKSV

Row | SMILES | B-score
1 | CCC(=NCCCO)c1c(O)n(-c2ccc(OC)cc2)c(=O)[nH]c1=O | inactive
2 | CCCCCCCCCCCCn1ccc(=N)cc1 | -10.8 (active)
3 | CCN1CCN(c2nc3c(c(=O)[nH]2)CCC3)CC1 | inactive
4 | O=C1CC(=O)N(Cc2ccccc2)C(=O)N1CCCCCCN1C(=O)CC(=O)N(Cc2ccccc2)C1=O | inactive
5 | CCOC(=O)C1SC2(C(F)(F)C(F)F)CC1(O)c1c(c(OC)c3occc3c1OC)O2 (stereo not given) | -8.55 (active)
6 | NC(=O)Nc1cccc(C(F)(F)F)c1 | inactive
7 | CCOP(=S)(OCC)C(O)CCCCCn1c(=O)c(F)cn(C2CCCO2)c1=O (stereo not given) | inactive
8 | O=C(O)CCn1cc(C=C2C(=O)NC(=S)NC2=O)c(-c2cccc(Br)c2)n1 | inactive
9 | CCCCn1c(O)c(C(CC)=NCc2ccco2)c(=O)[nH]c1=O | inactive
10 | CN(C)CC1CCCCC1OC(=O)c1ccc(Cl)c(Cl)c1 (stereo not given) | inactive
11 | CCOP(=O)(OCC)C(NC(=O)c1ccc(OC)cc1)C(Cl)(Cl)Cl (stereo not given) | inactive
12 | CCCCCCN=C(CC)c1c(O)n(CCCC)c(=O)[nH]c1=O | -12.7 (active)
13 | CCOC(=O)c1c(C)c(C(=O)N2CCC3(CC2)OCCO3)c(C)n1CC | inactive
14 | Cc1ccc(-c2nc3ccccc3c(=O)n2-c2ccc(Br)cn2)cc1 | inactive
15 | COC(=O)C1=C(c2cc3ccccc3s2)C[C@@H]2CC[C@H]1N2C(=O)NC(C)C | inactive
16 | CC(C)(C)c1ccc(CN2C(=O)CN=C(c3ccccc3)c3ccccc32)cc1 | -12.7 (active)
17 | C=CCN1C(=O)NC(=O)/C(=C/c2ccc(OCC(=O)Nc3ccc(C)cc3)cc2)C1=O | inactive
18 | CCN(CC)C(=O)Oc1ccc(NC(=O)N2CCOCC2)cc1 | inactive
19 | COc1cc(Cn2c(N)c(C(=O)NCc3ccco3)c3nc4ccccc4nc32)cc(OC)c1OC | inactive
20 | CC1=C2C(=O)C3C(CC=C4CC(OC5OC(O)C(O)C(O)C5CO)CCC43C)C2CCC12OC1CC(C)CNC1C2C (stereo not given) | inactive
